# Source: PubChem BioAssay (NCI)
# The panel holds about 83,000 compounds, 20% with a hit somewhere; the sample as a whole holds those more often.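 Compound tested at a single concentration for 48 hours in 96-well plates; a percent growth value below 10 was scored as active.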 Unmarked numbers belong to inactive results. Calls of active or inactive are those of the source.
# How the values were obtained:
# Assay in all cases: NCI-60 one-dose screen, 48 h (100 = growth as untreated, 0 = no growth, -100 = all killed)
# Conditions in all cases: 10 µM unless noted
# DU-145 prostate = tested on: DU-145 prostate
# K-562 leukemia = tested on: K-562 leukemia
# MALME-3M melanoma = tested on: MALME-3M melanoma
# MDA-MB-231 breast = tested on: MDA-MB-231 breast
# RXF 393 renal = tested on: RXF 393 renal
# SF-268 CNS = tested on: SF-268 CNS
# SF-295 CNS = tested on: SF-295 CNS
# SF-539 CNS = tested on: SF-539 CNS
# UACC-257 melanoma = tested on: UACC-257 melanoma
# M14 melanoma = tested on: M14 melanoma
# HCT-15 colon = tested on: HCT-15 colon
# HT29 colon = tested on: HT29 colon
# SNB-75 CNS = tested on: SNB-75 CNS
# SNB-19 CNS = tested on: SNB-19 CNS
# U251 CNS = tested on: U251 CNS
# PC-3 prostate = tested on: PC-3 prostate
# SK-MEL-5 melanoma = tested on: SK-MEL-5 melanoma
# UACC-62 melanoma = tested on: UACC-62 melanoma
# LOX IMVI melanoma = tested on: LOX IMVI melanoma
# SK-MEL-28 melanoma = tested on: SK-MEL-28 melanoma
Compound,growth (DU-145 prostate),growth (K-562 leukemia),growth (MALME-3M melanoma),growth (MDA-MB-231 breast),growth (RXF 393 renal),growth (SF-268 CNS),growth (SF-295 CNS),growth (SF-539 CNS),growth (UACC-257 melanoma),growth (M14 melanoma),growth (HCT-15 colon),growth (HT29 colon),growth (SNB-75 CNS),growth (SNB-19 CNS),growth (U251 CNS),growth (PC-3 prostate),growth (SK-MEL-5 melanoma),growth (UACC-62 melanoma),growth (LOX IMVI melanoma),growth (SK-MEL-28 melanoma)
COc1ccc(NC(=O)CCCCCCNC(=O)C(O)(O)C(F)(F)F)cc1,28.7%,21.7%,18.8%,59.5%,0.972% (active),56.5%,24.3%,48.7%,48.7%,49.6%,67.7%,23.1%,60.2%,66.8%,39.7%,52.7%,17%,17.4%,35.2%,40%
CCn1c2ccc(/C=N/N(C)S(=O)(=O)CCN(C)C)cc2c2cc(/C=N/N(C)S(=O)(=O)CCN(C)C)ccc21,77.3%,8.55% (active),62.7%,55%,46.9%,76.7%,80%,4.32% (active),92.8%,66%,26.2%,44.8%,87.1%,85.8%,64.8%,85.8%,62.4%,81.7%,-15.3% (active),87.9%
C/C(=N\NC(=O)/C=C/CC(=O)O)c1nnn(-c2ccc([N+](=O)[O-])cc2)c1C,104%,103%,97.9%,104%,106%,96.9%,97%,100%,105%,103%,105%,106%,97.6%,98.3%,100%,94.7%,99.2%,101%,101%,114%
COc1ccc2[nH]cc(-c3nn4cc(-c5ccncc5)nc4s3)c2c1,88.8%,28.5%,86.3%,82.3%,96%,86.9%,62.8%,88.3%,109%,82.8%,37.8%,66.6%,61.7%,75.3%,67.9%,45.7%,67.4%,63.8%,57.8%,112%
CC(C)NC(=O)c1cc(-c2ccc(NC(=O)Nc3ccc(F)c(C(F)(F)F)c3)cc2)nc2cccnc12,100%,84.2%,123%,92.3%,81.9%,92%,86.2%,90.3%,101%,92.3%,89.7%,91%,80%,93.6%,87.8%,84.2%,93.2%,97%,88.8%,100%
Cc1ccc(C(=O)Nc2ccc(CNCCN3CCNCC3)c(C(F)(F)F)c2)cc1C#Cc1cnc2cccnn12,6.09% (active),-22.2% (active),-70.8% (active),-75.6% (active),-90.1% (active),-14.2% (active),-37.4% (active),-83% (active),-6.59% (active),-64.6% (active),14.1%,5.76% (active),42.5%,8.65% (active),-6.31% (active),23.8%,-87.1% (active),-41% (active),-86.1% (active),-68% (active)
C#C[C@]1(O)CC[C@H]2[C@@H]3CC=C4c5sc(Nc6cc(C)cc(C)c6)nc5CC[C@]4(C)[C@H]3CC[C@@]21C,45.4%,0.356% (active),-4.28% (active),33.5%,-77.2% (active),22.3%,-71.7% (active),-47.7% (active),16%,-60.2% (active),-37.1% (active),0.349% (active),10.2%,14.8%,8.96% (active),-8.26% (active),-42.5% (active),-16.4% (active),-68.3% (active),-37.9% (active)
CN1CCN(Cc2ccc(NC(=O)c3cncc(C#Cc4cnc5ccc(OC6CCOCC6)nn45)c3)cc2C(F)(F)F)CC1,-89.5% (active),-0.118% (active),-87.5% (active),-59.9% (active),-80.9% (active),-58.4% (active),-97% (active),-92.8% (active),-72.3% (active),-91.2% (active),-66.4% (active),-68% (active),-84.9% (active),-84% (active),-82.8% (active),-49.7% (active),-95.6% (active),-70.5% (active),-93% (active),-82.5% (active)
O=C(CN1CCN(c2cc(=O)[nH]c3ccc(F)cc23)CC1)N(c1ccccc1)c1ccccc1,107%,94.9%,100%,98.1%,103%,99.8%,107%,101%,106%,105%,97.7%,110%,71.3%,93.4%,107%,96.5%,100%,98%,101%,111%
C#CCN(C)CCCOc1ccc(NCc2ccc(C(=O)NO)cc2)cc1Cl,25.7%,15.5%,16.9%,35.8%,-3.35% (active),30.3%,0.985% (active),23.9%,10.3%,29%,20%,16.2%,10.4%,35.2%,20%,29.4%,9.67% (active),-6.34% (active),10.6%,24%
N#Cc1c(-c2ccc(F)cc2)cc(-c2c[nH]c3ccccc23)nc1-c1c[nH]c2ccccc12,106%,105%,102%,102%,112%,101%,103%,100%,107%,97.4%,99.6%,110%,98.6%,102%,94.9%,103%,100%,98.3%,107%,107%
CN1CCN(c2ccc(Nc3nc(NCCCNS(=O)(=O)c4ccc(C(F)(F)F)cc4)c4sccc4n3)cc2)CC1,-8.78% (active),5.24% (active),-87.8% (active),-60.1% (active),-87% (active),-53.3% (active),-74.6% (active),-92.6% (active),-91.7% (active),-80.5% (active),-72.7% (active),-75.8% (active),-79.5% (active),17.5%,-83.4% (active),20.7%,-95% (active),-80.3% (active),-83.6% (active),-92.8% (active)
CSc1ccc(/C(=N/N=C(N)N)c2ccc(F)cc2)cc1,20.9%,0.0764% (active),90.4%,24.2%,-4.77% (active),36.3%,11.8%,10.4%,66.1%,3.79% (active),6.59% (active),4.2% (active),44.2%,25.7%,11.2%,20%,-11.3% (active),36.2%,5.46% (active),60.9%
O=C(CSc1nc2ccccc2c(=O)n1-c1ccccc1)Nc1ccc(S(=O)(=O)Nc2nccs2)cc1,84.1%,58.2%,88.5%,74.1%,76.5%,44.5%,98.2%,69%,62.8%,78.6%,66.5%,69.5%,57.4%,43.7%,2.78% (active),91%,66.5%,71.4%,36.5%,76.3%
CC(=C(c1ccc(OCCN(C)C)cc1)c1ccc(OCCN(C)C)cc1)c1ccc(Cl)cc1,-73.6% (active),-9.65% (active),-79.9% (active),-75.4% (active),-86.6% (active),-47.7% (active),-78.1% (active),-83% (active),-69.6% (active),-63.5% (active),-79.7% (active),-67.3% (active),-20.2% (active),-40.9% (active),-60.6% (active),-52.9% (active),-95.9% (active),-67.6% (active),-92.8% (active),-82.6% (active)
